{
  "source": "PubChem BioAssay AID1508611",
  "about": "(The Scripps Research Institute Molecular Screening Center, 2020)",
  "note": "The campaign covered roughly 6,700 compounds. About 20 (0.3%) were called active. Shown is part of a subset that was picked to be rich in actives. Unmarked numbers belong to inactive results.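 How the source made its calls: active means mean percent activation in the counterscreen above 29.09%; inactive means the rest.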",
  "data": [
    {"biological_target": "Glucose-dependent insulinotropic receptor (Homo sapiens) (UniProt Q8TDV5)", "sequence (Q8TDV5 whole entry, looked up)": "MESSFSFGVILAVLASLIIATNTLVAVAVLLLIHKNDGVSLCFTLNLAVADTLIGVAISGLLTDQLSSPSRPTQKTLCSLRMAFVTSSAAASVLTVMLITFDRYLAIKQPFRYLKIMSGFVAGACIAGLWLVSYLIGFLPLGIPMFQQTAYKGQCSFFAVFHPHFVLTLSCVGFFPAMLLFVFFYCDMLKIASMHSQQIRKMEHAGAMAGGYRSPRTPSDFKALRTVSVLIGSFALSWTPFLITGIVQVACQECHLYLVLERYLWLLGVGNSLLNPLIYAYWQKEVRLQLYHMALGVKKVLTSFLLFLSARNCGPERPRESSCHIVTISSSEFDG", "assay": "GPR119 activators in beta-arrestin cells, counter-screen for GPR151 activator project, cell-based, PathHunter beta-arrestin, luminescence, triplicate (AID 1508611);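 further: counterscreen on off-target GPR119 to flag nonselective hits from the GPR151 activator screen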", "settings": "90 min, at 11.2 µM, hits give high values, 0 = compound-well median, 100 = enzyme-acceptor control", "units": {"activation": "%"}, "values": [
      {"smiles": "CCOc1ccc(C(=O)Nc2nnc(CC)s2)cc1[N+](=O)[O-]", "activation": -8.62},
      {"smiles": "CC(=O)Nc1nnc(CCOCC(C)OCCc2nnc(NC(C)=O)s2)s1", "note": "(stereo not given)", "activation": 12.3},
      {"smiles": "CC(=O)Cn1c(=O)c2c(nc3n2CCCN3c2ccc(Br)cc2)n(C)c1=O", "activation": 8.64},
      {"smiles": "COc1cccc(C(=O)NC(=S)Nc2ccc(OC)cc2OC)c1", "activation": 5.05},
      {"smiles": "CCN(CC)c1nc(Nc2cc(OC)c(OC)c(OC)c2)nc(N2CCOCC2)n1", "activation": -4.38},
      {"smiles": "COc1cc(NC(=O)c2sc3ncnc(N4CCCCC4)c3c2C)cc(OC)c1OC", "activation": 0.56},
      {"smiles": "O=C(N/N=C/c1cccc(Cl)c1Cl)c1cccs1", "activation": -19.1},
      {"smiles": "O=C(CCc1ccccc1)Nc1cccc(C(=O)N2CCOCC2)c1", "activation": -6.29},
      {"smiles": "CCC1C(=O)NCCN1Cc1ccc2c(c1)CN(Cc1c[nH]c3ccccc13)CCO2", "note": "(stereo not given)", "activation": -4.8},
      {"smiles": "CCCn1ncc(CN2CCCC(N3CCC(CO)CC3)C2)c1C", "note": "(stereo not given)", "activation": 1.74},
      {"smiles": "O=C(N/N=C/c1cc(Cl)ccc1O)c1cc(-c2ccccc2)n[nH]1", "activation": -13.8},
      {"smiles": "O=CN1CCN(CCC(=O)Nc2ccccc2)CC1", "activation": -6.54},
      {"smiles": "CC(C)n1c(=O)[nH]c2c(C(N)=O)nc(-c3ccc(-c4ccccc4)cc3)nc21", "activation": 8.53},
      {"smiles": "CCc1nnc2n1N(C(C)=O)C(c1ccc3c(c1)CCCC3)=C(C(C)=O)S2", "activation": 3.36},
      {"smiles": "O=C(Cc1cccs1)Nn1c(-c2cccc([N+](=O)[O-])c2)nc2ccccc2c1=O", "activation": 13.2},
      {"smiles": "Cc1cc(Nc2ccc(F)cc2)n2cnnc2n1", "activation": -9.37},
      {"smiles": "COc1ccc(OC)c(NC(=S)Nc2ccccn2)c1", "activation": -19.3},
      {"smiles": "CC(=O)Oc1cccc(N2C(=O)C3C4c5ccccc5C(C)(c5ccccc54)C3C2=O)c1", "note": "(stereo not given)", "activation": -7.48},
      {"smiles": "Cc1ccc(N2C(=O)CC(N3CCN(Cc4ccc(Cl)cc4)CC3)C2=O)cc1Cl", "note": "(stereo not given)", "activation": 6.82},
      {"smiles": "CC1(c2ccccc2NC(=O)c2ccc([N+](=O)[O-])cc2)CC1", "activation": 0.99},
      {"smiles": "COc1ccc(/C=C(\\C#N)C(=O)Nc2cccc(S(=O)(=O)N3CCCCC3)c2)cc1", "activation": -10.3},
      {"smiles": "CC(C)N1CCc2c(sc(NC(=O)Cc3ccccc3)c2C#N)C1", "activation": -3.52},
      {"smiles": "CCOC(=O)c1cccc(NC(=O)CCCOc2ccc(OC)cc2)c1", "activation": -2.39},
      {"smiles": "COc1ccc(C(=O)Nc2sc3c(c2C(N)=O)CCCC3)cc1", "activation": -10},
      {"smiles": "COc1cccc(C2SCC(=O)N2c2cccc(C)c2)c1OC", "note": "(stereo not given)", "activation": 13.2},
      {"smiles": "CCN(CC)c1nc(Nc2ccccc2)nc(Nc2ccccc2)n1", "activation": 5.68},
      {"smiles": "OCCC1CN(Cc2ccc3cc(F)ccc3n2)CCN1C1CCCC1", "note": "(stereo not given)", "activation": 11.7},
      {"smiles": "COc1cc([N+](=O)[O-])ccc1NC(=S)NCc1cc(C)n(C)n1", "activation": -4.23},
      {"smiles": "COc1ccc([N+](=O)[O-])cc1NC(=O)C1CC(Cl)=CCC1C(=O)O", "note": "(stereo not given)", "activation": -0.8},
      {"smiles": "CCc1ccc(-c2ccc(C3CCC(CC)CC3)cc2)nc1", "note": "(stereo not given)", "activation": -6.15},
      {"smiles": "CCN(CC)S(=O)(=O)c1ccc(C)c(NS(=O)(=O)c2cccc(C#N)c2)c1", "activation": -6.36},
      {"smiles": "Cc1ccc2cc(C#N)c(SCCO)nc2c1", "activation": -5.53},
      {"smiles": "COc1ccccc1C1C(C(N)=O)=C(C)Nc2nc(CCCO)nn21", "note": "(stereo not given)", "activation": -6.42},
      {"smiles": "CCN(CC)C(=O)C1CCCN(c2cccc(C(=O)NCCc3ccc(OC)cc3)n2)C1", "note": "(stereo not given)", "activation": -12.6},
      {"smiles": "CCN1CCCC1CNc1nc(=S)[nH]c2ccccc12", "note": "(stereo not given)", "activation": -5.74},
      {"smiles": "CC(C)(C)OC(=O)N1CCC[C@H](Cn2cc(C(=O)O)nn2)C1", "activation": 2},
      {"smiles": "N#Cc1ccc(N2CCN(CCCNC(=O)Nc3ccccc3)CC2)cc1", "activation": -8.24},
      {"smiles": "CC(=O)c1c(C)[nH]c(C(=O)N2CCN(c3ccc(Cl)cc3)CC2)c1C", "activation": 2.38},
      {"smiles": "COc1cccc(-c2nnc(NC(=O)CSc3ccccc3)o2)c1", "activation": 6.53},
      {"smiles": "COC(=O)CN1C=C(C(=O)OC)C(c2ccc(OC)c(O)c2)C(C(=O)OC)=C1", "activation": 20.6},
      {"smiles": "COc1cc(/C=N/N=C2/NC(=O)CS2)ccc1OC(=O)c1ccccc1C", "activation": -7.49},
      {"smiles": "O=S(=O)(c1ccc(F)cc1)N1CCN(CCCc2ccccc2)CC1", "activation": 15.2},
      {"smiles": "COc1ccc(-c2cc(N)n(S(=O)(=O)c3ccccc3)n2)c(OC)c1", "activation": -9.92},
      {"smiles": "O=C(CN1C(=O)c2ccccc2C1=O)NC(c1ccccc1)c1ccc(Br)cc1", "note": "(stereo not given)", "activation": -12.4},
      {"smiles": "O=C(CC1C(=O)NCCN1C(=O)c1ccc([N+](=O)[O-])cc1)Nc1cccc(Cl)c1", "note": "(stereo not given)", "activation": 8.78},
      {"smiles": "COc1ccc(-c2nnc(SCCC#N)o2)cc1", "activation": -4.81},
      {"smiles": "O=C(CN1C(=O)CCC1=O)Nc1ccc(S(=O)(=O)N2CCOCC2)cc1", "activation": 9.75},
      {"smiles": "CC(=O)Nc1nc(C(=O)Nc2nc(-c3sc(C)nc3C)cs2)cs1", "activation": 13.5},
      {"smiles": "O=C(Cn1c(=O)n(Cc2cccs2)c(=O)c2cccnc21)Nc1ccc(F)cc1", "activation": -1.72},
      {"smiles": "COc1ccc(N2C(=O)C(Cl)=C(Nc3ccc(C)cc3)C2=O)cc1", "activation": 9.02},
      {"smiles": "FC(F)(F)c1ccc(Cn2cnc3c(NCc4cccc(C(F)(F)F)c4)nc(Nc4ccc(N5CCOCC5)cc4)nc32)cc1", "activation": -10.4},
      {"smiles": "c1ccc(-c2nc(-c3cccs3)[nH]c2-c2cccs2)cc1", "activation": -1.67},
      {"smiles": "CC1CCN(C(=O)C(NS(=O)(=O)c2ccc3c(c2)oc(=O)n3C)C(C)C)CC1", "note": "(stereo not given)", "activation": 6.52},
      {"smiles": "Cc1ccc(C(C)C)c(OCCCn2ccnc2)c1", "activation": 0.47},
      {"smiles": "CCc1ccc(-n2c(C)c(C)n3c4c(=O)n(CC)c(=O)n(C)c4nc23)cc1", "activation": -2.08}
    ]}
  ]
}
